Holding throughout (assay): DAPPL (digital affinity profiling via proximity ligation, sequencing); 10 mM Tris-HCl pH 7.5, 50 mM NaCl, 1 mM DTT, 4% glycerol, room temperature, 30 min; GST-TFs on glutathione beads, 16-mer random dsDNA library, 0.1% formaldehyde crosslink after washing; high values mean tight binding
One experiment deals with T1, FEV (Homo sapiens, UniProt Q99581 1-238).
T1 sequence: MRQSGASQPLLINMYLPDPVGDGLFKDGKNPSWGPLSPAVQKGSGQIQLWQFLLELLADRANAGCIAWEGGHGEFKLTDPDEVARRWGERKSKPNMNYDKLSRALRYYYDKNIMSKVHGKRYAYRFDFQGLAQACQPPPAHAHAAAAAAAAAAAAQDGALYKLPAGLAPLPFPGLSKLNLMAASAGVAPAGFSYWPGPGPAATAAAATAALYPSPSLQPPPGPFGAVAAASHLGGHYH
As to conditions: protein: recombinant; tags: N-terminal GST; dsDNA, one strand shown. Summed up:
(§1)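 Binding signal is given per hexamer as its read frequency for a factor divided by its frequency in the tag-only sample. GST-fused human transcription factors were expressed in yeast, captured on glutathione beads, barcoded with DNA and pooled with that sample, then incubated with 200 nmole of a 16-mer random double-stranded DNA library in Tris/NaCl/DTT/glycerol buffer for 30 min at room temperature. The pools were then washed, crosslinked, proximity-ligated, amplified by PCR and sequenced on an Illumina NextSeq500.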

The next experiment has as its target ETV5 (Homo sapiens, UniProt P41161 1-510). The conditions noted are these: protein: recombinant; tags: N-terminal GST; dsDNA, one strand shown. In short, it runs like this: as §1
Another experiment deals with HSF1 (Homo sapiens, UniProt Q00613 1-529). The conditions noted are these: protein: recombinant; tags: N-terminal GST; chain copies: 3; dsDNA, one strand shown. In short, it runs like this: as §1
The next experiment addresses T2, SPIC (Homo sapiens, UniProt Q8N5J4 1-248).
T2 sequence: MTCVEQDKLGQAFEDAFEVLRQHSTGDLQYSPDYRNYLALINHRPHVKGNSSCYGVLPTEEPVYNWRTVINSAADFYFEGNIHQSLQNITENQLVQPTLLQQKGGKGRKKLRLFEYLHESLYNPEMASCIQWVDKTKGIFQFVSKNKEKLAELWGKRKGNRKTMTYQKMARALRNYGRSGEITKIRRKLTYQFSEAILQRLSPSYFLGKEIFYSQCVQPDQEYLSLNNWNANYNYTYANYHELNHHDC
The conditions noted are these: protein: recombinant; tags: N-terminal GST; dsDNA, one strand shown. In short, it runs like this: as §1

A further experiment has as its target ELF4 (Homo sapiens, UniProt Q99607 1-663). As to conditions: protein: recombinant; tags: N-terminal GST; dsDNA, one strand shown. In short, it runs like this: as §1
The target of a further experiment is T3, ELK4 (Homo sapiens, UniProt P28324-2 1-405).
T3 sequence: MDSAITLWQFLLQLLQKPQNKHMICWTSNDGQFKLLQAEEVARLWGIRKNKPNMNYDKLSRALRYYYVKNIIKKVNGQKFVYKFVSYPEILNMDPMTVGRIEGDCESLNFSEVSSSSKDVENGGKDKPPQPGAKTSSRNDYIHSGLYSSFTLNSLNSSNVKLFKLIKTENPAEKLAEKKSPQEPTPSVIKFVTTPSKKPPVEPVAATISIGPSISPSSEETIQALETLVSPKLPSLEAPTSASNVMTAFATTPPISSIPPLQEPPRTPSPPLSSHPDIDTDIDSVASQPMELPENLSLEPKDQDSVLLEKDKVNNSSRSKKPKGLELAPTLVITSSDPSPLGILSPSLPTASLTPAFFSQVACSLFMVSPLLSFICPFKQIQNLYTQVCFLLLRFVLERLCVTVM
As to conditions: protein: recombinant; tags: N-terminal GST; dsDNA, one strand shown. In short, it runs like this:
as §1

The target in a further experiment is T4, ETV2 (Homo sapiens, UniProt O00321 1-342).
T4 sequence: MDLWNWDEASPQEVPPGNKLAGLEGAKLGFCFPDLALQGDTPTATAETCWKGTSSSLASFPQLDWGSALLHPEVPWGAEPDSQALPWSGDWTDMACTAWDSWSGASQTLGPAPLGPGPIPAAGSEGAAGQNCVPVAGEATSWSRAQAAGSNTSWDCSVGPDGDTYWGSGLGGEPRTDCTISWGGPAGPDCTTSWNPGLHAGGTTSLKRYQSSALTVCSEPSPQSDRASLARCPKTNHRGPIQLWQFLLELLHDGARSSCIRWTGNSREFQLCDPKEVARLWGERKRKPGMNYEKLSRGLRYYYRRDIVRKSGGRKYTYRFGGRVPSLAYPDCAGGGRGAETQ
The conditions noted are these: protein: recombinant; tags: N-terminal GST; dsDNA, one strand shown. In short, it runs like this:
as §1

The target in a further experiment is T5, ELF3 (Homo sapiens, UniProt P78545 1-371).
T5 sequence: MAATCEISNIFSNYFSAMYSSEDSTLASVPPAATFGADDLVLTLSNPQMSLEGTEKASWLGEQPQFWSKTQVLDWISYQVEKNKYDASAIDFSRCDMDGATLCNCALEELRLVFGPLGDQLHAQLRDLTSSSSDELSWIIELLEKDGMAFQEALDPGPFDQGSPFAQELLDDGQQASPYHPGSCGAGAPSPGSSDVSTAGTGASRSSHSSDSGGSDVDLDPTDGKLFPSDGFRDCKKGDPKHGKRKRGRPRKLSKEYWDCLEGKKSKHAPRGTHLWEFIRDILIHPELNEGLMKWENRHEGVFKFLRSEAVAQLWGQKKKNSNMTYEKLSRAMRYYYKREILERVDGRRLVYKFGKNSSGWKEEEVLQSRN
The conditions noted are these: protein: recombinant; tags: N-terminal GST; dsDNA, one strand shown. In short, it runs like this:
as §1

The next experiment deals with CRX (Homo sapiens, UniProt O43186 1-299). The conditions noted are these: protein: recombinant; tags: N-terminal GST; dsDNA, one strand shown. In short, it runs like this: as §1
Another experiment addresses ETV1 (Homo sapiens, UniProt P50549 1-477). As to conditions: protein: recombinant; tags: N-terminal GST; dsDNA, one strand shown. In short, it runs like this:
as §1

For the next experiment, the target named is T6, ERF (Homo sapiens, UniProt P50548 1-548).
T6 sequence: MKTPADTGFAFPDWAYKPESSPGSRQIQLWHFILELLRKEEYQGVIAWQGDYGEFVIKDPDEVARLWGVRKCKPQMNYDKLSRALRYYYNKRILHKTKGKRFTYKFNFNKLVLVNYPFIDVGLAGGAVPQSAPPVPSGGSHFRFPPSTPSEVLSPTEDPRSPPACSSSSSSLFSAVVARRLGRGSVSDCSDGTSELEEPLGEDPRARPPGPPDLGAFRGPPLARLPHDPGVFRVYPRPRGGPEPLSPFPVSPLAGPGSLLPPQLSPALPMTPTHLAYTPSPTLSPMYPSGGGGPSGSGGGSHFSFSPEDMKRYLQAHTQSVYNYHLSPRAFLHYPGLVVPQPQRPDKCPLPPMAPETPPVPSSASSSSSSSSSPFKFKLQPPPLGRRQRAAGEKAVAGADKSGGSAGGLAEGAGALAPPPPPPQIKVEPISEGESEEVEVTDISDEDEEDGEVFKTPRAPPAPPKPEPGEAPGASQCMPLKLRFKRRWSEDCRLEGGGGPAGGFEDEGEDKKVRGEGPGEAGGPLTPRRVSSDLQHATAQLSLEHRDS
As to conditions: protein: recombinant; tags: N-terminal GST; dsDNA, one strand shown. In short, it runs like this: as §1

Another experiment has as its target T7, ETV3L (Homo sapiens, UniProt Q6ZN32 1-361).
T7 sequence: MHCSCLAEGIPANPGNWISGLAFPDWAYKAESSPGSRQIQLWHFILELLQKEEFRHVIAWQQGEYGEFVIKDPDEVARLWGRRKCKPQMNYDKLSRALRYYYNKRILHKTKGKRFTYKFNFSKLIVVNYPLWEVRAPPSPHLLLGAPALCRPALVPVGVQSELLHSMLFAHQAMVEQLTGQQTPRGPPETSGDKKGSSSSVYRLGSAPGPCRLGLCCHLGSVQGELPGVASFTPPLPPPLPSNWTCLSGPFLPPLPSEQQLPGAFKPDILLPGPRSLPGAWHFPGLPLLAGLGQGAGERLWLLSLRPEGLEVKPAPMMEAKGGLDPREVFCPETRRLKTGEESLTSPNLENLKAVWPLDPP
The conditions noted are these: protein: recombinant; tags: N-terminal GST; dsDNA, one strand shown. In short, it runs like this: as §1

For a further experiment, the target named is T8, ETS2 (Homo sapiens, UniProt P15036 1-469).
T8 sequence: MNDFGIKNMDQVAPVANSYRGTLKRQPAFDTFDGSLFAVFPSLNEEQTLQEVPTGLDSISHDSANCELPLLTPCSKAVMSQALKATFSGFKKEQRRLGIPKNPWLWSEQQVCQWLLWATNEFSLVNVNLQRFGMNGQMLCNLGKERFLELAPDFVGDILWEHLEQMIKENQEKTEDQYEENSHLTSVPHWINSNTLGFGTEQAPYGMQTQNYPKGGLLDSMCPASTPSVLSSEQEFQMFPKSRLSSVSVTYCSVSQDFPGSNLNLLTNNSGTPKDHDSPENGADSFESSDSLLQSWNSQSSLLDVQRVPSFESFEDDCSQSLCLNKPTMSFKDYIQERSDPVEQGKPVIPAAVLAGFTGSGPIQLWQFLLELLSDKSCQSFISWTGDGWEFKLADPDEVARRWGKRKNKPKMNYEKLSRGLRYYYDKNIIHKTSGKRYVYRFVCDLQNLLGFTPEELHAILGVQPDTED
The conditions noted are these: protein: recombinant; tags: N-terminal GST; dsDNA, one strand shown. Summed up: as §1

For a further experiment, the target named is T9, SPDEF (Homo sapiens, UniProt O95238 1-335).
T9 sequence: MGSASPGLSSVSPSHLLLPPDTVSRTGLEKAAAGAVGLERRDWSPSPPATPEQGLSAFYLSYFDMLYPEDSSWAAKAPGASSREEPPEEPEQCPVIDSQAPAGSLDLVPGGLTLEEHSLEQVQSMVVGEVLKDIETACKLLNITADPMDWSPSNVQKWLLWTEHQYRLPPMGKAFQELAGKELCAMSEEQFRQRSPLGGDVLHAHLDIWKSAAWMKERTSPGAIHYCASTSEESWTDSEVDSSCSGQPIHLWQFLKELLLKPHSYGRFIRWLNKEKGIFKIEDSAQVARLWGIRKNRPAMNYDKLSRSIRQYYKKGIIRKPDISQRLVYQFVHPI
As to conditions: protein: recombinant; tags: N-terminal GST; dsDNA, one strand shown. Summed up: as §1

The next experiment has as its target T10, ETV7 (Homo sapiens, UniProt Q9Y603 1-341).
T10 sequence: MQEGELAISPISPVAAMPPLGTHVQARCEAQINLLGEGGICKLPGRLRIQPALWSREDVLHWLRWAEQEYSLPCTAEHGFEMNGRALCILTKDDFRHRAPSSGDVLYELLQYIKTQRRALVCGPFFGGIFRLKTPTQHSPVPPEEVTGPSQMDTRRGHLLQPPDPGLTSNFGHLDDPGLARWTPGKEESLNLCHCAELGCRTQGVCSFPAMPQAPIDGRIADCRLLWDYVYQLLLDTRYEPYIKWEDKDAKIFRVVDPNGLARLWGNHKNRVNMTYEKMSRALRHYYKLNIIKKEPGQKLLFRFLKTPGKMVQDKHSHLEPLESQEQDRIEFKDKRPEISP
As to conditions: protein: recombinant; tags: N-terminal GST; dsDNA, one strand shown. In short, it runs like this: as §1

The next experiment addresses T11, ELF5 (Homo sapiens, UniProt Q9UKW6-2 1-255).
T11 sequence: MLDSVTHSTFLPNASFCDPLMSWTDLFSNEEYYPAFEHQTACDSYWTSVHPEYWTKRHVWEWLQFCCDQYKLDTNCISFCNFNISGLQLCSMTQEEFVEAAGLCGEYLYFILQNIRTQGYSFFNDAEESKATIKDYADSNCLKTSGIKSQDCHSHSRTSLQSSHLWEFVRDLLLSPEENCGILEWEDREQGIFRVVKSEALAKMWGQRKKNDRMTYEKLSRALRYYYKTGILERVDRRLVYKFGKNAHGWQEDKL
The conditions noted are these: protein: recombinant; tags: N-terminal GST; dsDNA, one strand shown. Summed up:
as §1

A further experiment deals with T12, ETV3 (Homo sapiens, UniProt P41162-2 1-143).
T12 sequence: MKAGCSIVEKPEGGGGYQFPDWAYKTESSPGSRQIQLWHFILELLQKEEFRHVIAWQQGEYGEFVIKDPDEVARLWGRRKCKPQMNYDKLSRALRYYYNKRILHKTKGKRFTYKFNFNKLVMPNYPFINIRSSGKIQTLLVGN
As to conditions: protein: recombinant; tags: N-terminal GST; dsDNA, one strand shown. In short, it runs like this: as §1

Another experiment deals with ETV6 (Homo sapiens, UniProt P41212 1-452). The conditions noted are these: protein: recombinant; tags: N-terminal GST; dsDNA, one strand shown. Summed up: as §1
Sequence of ETV6 (P41212 whole entry): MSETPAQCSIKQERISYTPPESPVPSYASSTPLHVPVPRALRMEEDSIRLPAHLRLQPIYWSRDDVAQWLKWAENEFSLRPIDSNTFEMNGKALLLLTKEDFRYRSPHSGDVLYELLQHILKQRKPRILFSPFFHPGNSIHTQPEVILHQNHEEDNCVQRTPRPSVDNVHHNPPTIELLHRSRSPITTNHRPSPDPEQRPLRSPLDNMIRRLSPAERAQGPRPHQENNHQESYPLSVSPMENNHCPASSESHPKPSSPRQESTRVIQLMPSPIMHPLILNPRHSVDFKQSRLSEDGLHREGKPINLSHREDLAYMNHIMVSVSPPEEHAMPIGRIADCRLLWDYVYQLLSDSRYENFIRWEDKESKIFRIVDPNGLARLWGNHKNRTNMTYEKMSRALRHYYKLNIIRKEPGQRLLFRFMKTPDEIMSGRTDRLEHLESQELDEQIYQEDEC

Sequence of ETV1 (P50549 whole entry): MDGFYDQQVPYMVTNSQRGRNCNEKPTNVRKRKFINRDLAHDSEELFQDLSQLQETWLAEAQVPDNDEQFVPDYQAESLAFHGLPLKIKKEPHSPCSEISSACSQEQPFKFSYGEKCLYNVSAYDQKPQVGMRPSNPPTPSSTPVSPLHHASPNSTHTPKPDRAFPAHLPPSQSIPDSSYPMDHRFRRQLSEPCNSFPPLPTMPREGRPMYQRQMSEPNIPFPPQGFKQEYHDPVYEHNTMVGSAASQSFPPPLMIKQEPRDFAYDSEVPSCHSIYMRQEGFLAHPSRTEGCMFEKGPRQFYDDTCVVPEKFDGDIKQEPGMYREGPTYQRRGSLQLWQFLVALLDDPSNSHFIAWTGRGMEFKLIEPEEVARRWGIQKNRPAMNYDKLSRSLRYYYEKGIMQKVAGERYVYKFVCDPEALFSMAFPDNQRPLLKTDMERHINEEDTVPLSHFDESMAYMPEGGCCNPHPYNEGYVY
Sequence of CRX (O43186 whole entry): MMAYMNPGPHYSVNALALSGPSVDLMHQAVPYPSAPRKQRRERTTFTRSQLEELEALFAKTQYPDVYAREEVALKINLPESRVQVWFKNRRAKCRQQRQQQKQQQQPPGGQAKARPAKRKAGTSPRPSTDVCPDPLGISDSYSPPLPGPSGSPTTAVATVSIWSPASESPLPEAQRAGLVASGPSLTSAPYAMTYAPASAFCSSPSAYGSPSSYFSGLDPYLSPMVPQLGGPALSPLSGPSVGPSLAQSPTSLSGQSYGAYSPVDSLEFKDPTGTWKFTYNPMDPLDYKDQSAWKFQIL
Sequence of HSF1 (Q00613 whole entry): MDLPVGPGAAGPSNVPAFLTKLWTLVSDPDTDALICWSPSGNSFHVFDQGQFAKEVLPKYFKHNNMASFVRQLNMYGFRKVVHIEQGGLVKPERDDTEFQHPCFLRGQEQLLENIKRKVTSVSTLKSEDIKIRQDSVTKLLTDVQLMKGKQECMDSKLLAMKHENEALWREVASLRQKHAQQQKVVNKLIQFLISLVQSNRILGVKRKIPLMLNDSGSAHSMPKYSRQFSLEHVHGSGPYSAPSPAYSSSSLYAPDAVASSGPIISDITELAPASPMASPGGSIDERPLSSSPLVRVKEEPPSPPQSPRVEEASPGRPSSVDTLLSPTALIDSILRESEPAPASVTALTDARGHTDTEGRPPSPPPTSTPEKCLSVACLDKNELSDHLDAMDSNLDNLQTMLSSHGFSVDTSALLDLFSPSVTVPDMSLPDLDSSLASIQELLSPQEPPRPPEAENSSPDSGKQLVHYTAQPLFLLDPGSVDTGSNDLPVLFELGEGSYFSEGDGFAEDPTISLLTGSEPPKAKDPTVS
Sequence of ELF4 (Q99607 whole entry): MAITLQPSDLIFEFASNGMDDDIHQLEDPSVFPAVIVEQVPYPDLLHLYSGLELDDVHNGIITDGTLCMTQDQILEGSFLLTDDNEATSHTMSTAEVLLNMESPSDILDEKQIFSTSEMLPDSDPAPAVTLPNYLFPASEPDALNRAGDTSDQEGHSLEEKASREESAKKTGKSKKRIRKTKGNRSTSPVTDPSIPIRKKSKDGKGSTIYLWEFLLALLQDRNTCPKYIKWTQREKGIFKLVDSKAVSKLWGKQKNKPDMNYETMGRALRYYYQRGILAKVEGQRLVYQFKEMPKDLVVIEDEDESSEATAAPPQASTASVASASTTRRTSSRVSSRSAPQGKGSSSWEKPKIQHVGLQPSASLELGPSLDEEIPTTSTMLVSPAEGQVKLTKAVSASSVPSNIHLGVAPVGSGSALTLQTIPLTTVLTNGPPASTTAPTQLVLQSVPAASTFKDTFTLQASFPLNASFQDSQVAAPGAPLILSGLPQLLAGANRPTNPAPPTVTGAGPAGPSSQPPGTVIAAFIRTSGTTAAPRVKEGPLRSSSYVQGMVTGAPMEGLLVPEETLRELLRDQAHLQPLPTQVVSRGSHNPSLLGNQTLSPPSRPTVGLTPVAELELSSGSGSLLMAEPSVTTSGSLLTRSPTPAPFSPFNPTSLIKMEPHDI
Sequence of ETV5 (P41161 whole entry): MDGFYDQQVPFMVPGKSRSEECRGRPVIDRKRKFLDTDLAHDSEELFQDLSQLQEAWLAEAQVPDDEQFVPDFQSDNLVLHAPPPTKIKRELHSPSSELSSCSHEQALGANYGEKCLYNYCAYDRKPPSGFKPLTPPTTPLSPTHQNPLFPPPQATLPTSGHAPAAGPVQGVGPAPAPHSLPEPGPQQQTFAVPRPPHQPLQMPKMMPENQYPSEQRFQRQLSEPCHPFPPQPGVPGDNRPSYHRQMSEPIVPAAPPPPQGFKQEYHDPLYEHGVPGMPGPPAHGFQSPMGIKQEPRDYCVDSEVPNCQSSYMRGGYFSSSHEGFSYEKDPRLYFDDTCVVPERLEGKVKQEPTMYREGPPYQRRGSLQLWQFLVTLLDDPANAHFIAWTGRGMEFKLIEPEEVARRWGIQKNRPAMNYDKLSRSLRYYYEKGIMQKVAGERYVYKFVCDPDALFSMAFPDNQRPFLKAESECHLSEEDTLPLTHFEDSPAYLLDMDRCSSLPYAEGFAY

For GCTCCT, the binding signal with FEV is 1.46 fold enrichment (6-mer frequency, TF over GST control); in the experiment with ETV5 it was 1.4 fold enrichment (6-mer frequency, TF over GST control); with HSF1, 1.29 fold enrichment (6-mer frequency, TF over GST control); with SPIC, 1.44 fold enrichment (6-mer frequency, TF over GST control); in the experiment with ELF4 it was 1.51 fold enrichment (6-mer frequency, TF over GST control); with ELK4 it was 1.33 fold enrichment (6-mer frequency, TF over GST control). Besides, the binding signal with ETV2 is 1.57 fold enrichment (6-mer frequency, TF over GST control); with ELF3 it was 1.57 fold enrichment (6-mer frequency, TF over GST control); with CRX it was 1.34 fold enrichment (6-mer frequency, TF over GST control); with ETV1 it was 1.46 fold enrichment (6-mer frequency, TF over GST control); in the experiment with ERF, 1.54 fold enrichment (6-mer frequency, TF over GST control); with ETV3L it was 1.61 fold enrichment (6-mer frequency, TF over GST control). In addition, the binding signal with ETS2 is 1.45 fold enrichment (6-mer frequency, TF over GST control); with SPDEF, 1.54 fold enrichment (6-mer frequency, TF over GST control); with ETV7, 1.43 fold enrichment (6-mer frequency, TF over GST control); with ELF5 it was 1.44 fold enrichment (6-mer frequency, TF over GST control); with ETV3 it was 1.37 fold enrichment (6-mer frequency, TF over GST control); in the experiment with ETV6 it was 1.5 fold enrichment (6-mer frequency, TF over GST control).

The record behind these values is publication PMC7862700, “An all-to-all approach to the identification of sequence-specific readers for epigenetic DNA modifications on cytosine”.
